ALOX12 inh: inhibitors of human 12S-lipoxygenase ALOX12; purified 12hLO, xylenol orange hydroperoxide absorbance; hit rate 1.1% among 580,000; Potency, µM (series often up to 108 µM), inactives show top-dose activity change, negative = inhibition, hits mostly inhibitors; P18054; note: potency is the fitted concentration of half-maximal effect
Target sequence (P18054 whole entry, looked up): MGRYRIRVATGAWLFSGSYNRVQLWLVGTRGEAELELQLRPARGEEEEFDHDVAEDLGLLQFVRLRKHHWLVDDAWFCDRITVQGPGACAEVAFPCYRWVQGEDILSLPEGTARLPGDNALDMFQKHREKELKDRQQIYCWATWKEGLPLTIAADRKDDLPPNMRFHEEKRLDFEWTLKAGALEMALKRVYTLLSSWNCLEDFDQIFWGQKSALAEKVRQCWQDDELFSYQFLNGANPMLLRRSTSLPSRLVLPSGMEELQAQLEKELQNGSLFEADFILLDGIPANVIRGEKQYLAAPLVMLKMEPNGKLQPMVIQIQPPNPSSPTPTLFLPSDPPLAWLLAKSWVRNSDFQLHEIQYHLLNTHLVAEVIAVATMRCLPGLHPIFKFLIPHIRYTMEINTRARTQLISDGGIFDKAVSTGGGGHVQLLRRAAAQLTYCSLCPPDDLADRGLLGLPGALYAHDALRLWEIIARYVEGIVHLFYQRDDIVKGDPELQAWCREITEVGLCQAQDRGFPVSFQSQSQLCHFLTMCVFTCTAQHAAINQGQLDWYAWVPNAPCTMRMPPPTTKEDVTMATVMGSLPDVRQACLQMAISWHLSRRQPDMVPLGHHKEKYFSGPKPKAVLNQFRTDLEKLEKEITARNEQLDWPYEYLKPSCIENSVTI
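Purified human 12hLO at 150 nM in 25 mM Hepes, 0.01% Triton X-100, pH 7.0, preincubated 15 min at room temperature with compound. Reaction started with 40 uM arachidonic acid, 30 min at room temperature. Hydroperoxide measured by Fe-xylenol orange, 573/405 nm absorbance ratio.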
IL1B secr inh: inflammasome signaling inhibition, IL-1 beta readout | activity change, % at 57.5 µM | hit rate 4.7% among 360,000 | THP-1 LPS/ATP IL-1B secretion, AlphaLISA, 16 h; stronger effect = lower value; in the data active = activity change below about -50%; inconclusive = mostly about -30% to -49%
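Secreted IL-1B measured by AlphaLISA bead assay after 16 h compound exposure of THP-1 cells; compounds (final up to 57.5 uM) added 1 h before LPS (250 ng/mL) and ATP (1.25 mM) stimulation; lower signal means less secretion.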
HT1080 IDH1KD tx: kills HT-1080 cells with IDH1 knockdown | hit rate 2% among 360,000 | HT-1080 IDH1 knockdown viability, ATP luminescence, 48 h | AID 686971 | Potency, µM (titrated, usually from 46.1 µM), inactives show at the highest dose activity, negative = toxicity, most hits filed as cytotoxic;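 note: potency is the fitted concentration of half-maximal effect; 0% = DMSO wells and -100% = cell-free medium wells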
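After a 2 h attachment period, IDH1KD HT-1080 cells took pin-transferred compound for 48 h at 37 °C; ATP-based luminescence after 10 min room-temperature reagent incubation reported viability.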
HT1080-NT tox: kills 2HG-producing HT-1080-NT fibrosarcoma cells | HT-1080-NT fibrosarcoma viability, CellTiter-Glo ATP luminescence, 48 h | Potency, µM (series often up to 46.1 µM), for inactives: top-dose activity, negative = less viability, actives largely listed as cytotoxic | hit rate 1.6% among 360,000;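 note: NT is the 2HG producing partner of a matched IDH1 knockdown line; potency is the fitted concentration of half-maximal effect; 0% = DMSO-treated cells and -100% = media-only wells without cells; nearly all actives have a fitted effect of over 55% in size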
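HT-1080-NT; 750 cells/well; 5% FBS RPMI; 48 h compound, 37 degrees C; CellTiter-Glo luminescence; curve fitting and curve-class assignment.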
TDP1 cell CPT: DT40-hTDP1 cell growth loss with CPT. Potency, µM (highest dose often 46.2 µM), without a hit: at the highest dose activity change, negative = growth inhibition, usual class: inhibitors. hit rate 12% among 420,000. chicken DT40 Tdp1-/-;hTDP1 cells + 20 nM CPT, ATP luminescence, 48 h; note: potency is the fitted concentration of half-maximal effect; nearly all actives have a fitted effect of over 55% in size
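Chicken DT40 Tdp1-/- cells stably complemented with human TDP1 were seeded at 400 cells/well in medium containing 20 nM camptothecin, exposed to pin-transferred compounds, and grown at 37 °C for at least 48 hr. Viability was read as ATP luminescence.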
DT40 TDP1 no CPT: qHTS for Inhibitors of human tyrosyl-DNA phosphodiesterase 1 (TDP1): qHTS in cells in absence of CPT. Potency, µM (doses to about 46.2 µM), for inactives: at the top dose activity change, negative = growth inhibition, usual class: inhibitors. DT40 Tdp1-/- hTDP1 cells, no CPT, ATP luminescence, 48 h. hit rate 15% among 420,000. AID 686978, 2013; note: potency is the fitted concentration of half-maximal effect; nearly all actives have a fitted effect of over 55% in size
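DT40 Tdp1-/-;hTDP1 cells, no CPT (DMSO vehicle only), 400 cells/well; compounds pin-transferred; ≥48 hr, 37 °C; CellTiter-Glo 30 min RT dark, luminescence read.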
* = called active by the depositor; ? = inconclusive; · = not tested or not shown; [ ] = another dose, or the depositor's remark. The full list was thinned out, with hits kept by preference. Unless noted, calls come from the whole dose curve; as a rule, active = well fitted curve in the direction sought with a large enough effect; inconclusive = small, poorly fitted or top-dose-only effect, or another doubt; inactive = no such curve, though single readings can be large; an effect the other way counts as inactive or inconclusive. Unless noted, % is set by controls: 0 for no effect and ±100 for the full control effect.

SMILES | ALOX12 inh | IL1B secr inh | HT1080 IDH1KD tx | HT1080-NT tox | TDP1 cell CPT | DT40 TDP1 no CPT
CCN(CC)CCNC(=O)Cn1nc(C)n2nc(-c3ccccc3)cc2c1=O | -17.4% | · | · | · | · | ·
COc1cccc(-c2cnc3c(NC=O)cc(-c4ccc(S(C)(=O)=O)cc4)cn23)c1 | 0.1% | 13.5 | ? | ? | 18.4µM* | 16.4µM*
O=C(Nc1cccnc1)c1ccc(CN2CCc3ccccc3C2)cc1 | 0.0% | 0.2 | -19.2% | 0.5% | ? | 16.4µM*
NS(=O)(=O)c1ccc(N/N=C/c2ccc(O)cc2O)c([N+](=O)[O-])c1 | -2.1% | -10.7 | -8.8% | -5.5% | ? | ?
O=c1[nH]c2ccccc2c(=O)c2ccccc12 | -16.4% | -16.6 | -3.9% | -1.2% | -7.4% | -25.5%
COc1cc(-c2cc(OC)c(O)c(OC)c2)cc(OC)c1O | -10.5% | -23.7 | ? | -16.0% | 16.4µM* | 9.2µM*
Cc1cc(C)n(CCc2nc(-c3ccco3)cs2)n1 | ? | 24.7 | -8.8% | 27.1% | 11.2µM* | 12.6µM*
CC(C)C(N)c1csc(Nc2ccccn2)n1 (stereo not drawn) | 17.9% | -11.4 | -2.1% | -2.1% | 8.2% | -19.2%
O=C(Nc1cc(Cl)cc(Cl)c1)N[C@@H]1CC[C@@H](CCNS(=O)(=O)c2cccc(F)c2)O[C@@H]1CO | ? | 6.4 | ? | 18.4µM* | ? | 16.4µM*
COc1ccc(Oc2ncc3nc(C)c(=O)n(Cc4ccc(F)cc4)c3n2)cc1 | ? | · | · | · | ? | 20.6µM*
CC1(C)C2CC[C@]3(C)C(CC=C4[C@@H]5C[C@@](C)(CO)[C@@H](O)C[C@]5(C(=O)O)CC[C@]43C)[C@@]2(C)CC[C@@H]1O (stereo partly drawn) | · | 8.7 | 0.5% | 0.9% | 7.3% | -3.0%
Cc1ccc(-c2nc(Cn3nnc(-c4ccccc4)n3)co2)c(C)c1 | 3.8% | · | · | · | · | ·
Cc1ccccc1Cn1nc(C)c(NC(=O)C2(C)CC2(Cl)Cl)c1C (stereo not drawn) | 0.6% | -1.0 | 0.6% | 0.8% | -13.5% | -4.1%
Cc1cccnc1NC(=O)c1c(O)c2ccccc2n(C)c1=O | 1.2% | 18.0 | -29.5% | ? | ? | 23.1µM*
O=C(NCc1ccccc1)NCC12CC3CC(CC(C3)C1)C2 | -0.2% | -7.1 | 0.0% | -0.2% | ? | ?
O=C(COc1ccc2ccc(=O)oc2c1)N1CCN(c2ccc(F)cc2)CC1 | -21.3% | -15.4 | 5.3% | -8.0% | ? | 23.1µM*
Cc1cc(C)cc(NC(=O)c2ccc(S(=O)(=O)C(F)F)cc2)c1 | -26.2% | -87.1* | 5.1% | -4.6% | 2.8% | ?
Cc1cc(C)nc(SCC(=O)Nc2ccccc2[N+](=O)[O-])n1 | 25.3% | -0.6 | 3.7% | 3.7% | -1.2% | -15.1%
COc1cccc(-c2cn3c(n2)sc2cc(C(=O)NCCCc4ccccc4)ccc23)c1 | -24.5% | · | · | · | 6.51µM* | 4.61µM*
O=C(CSc1nnc(-c2ccccc2Br)o1)N1CCc2ccccc2C1 | -19.9% | -59.7* | 9.1%[9.24 µM] | -27.5% | ? | ?
Cc1ccc(-n2nnc(C(=O)Nc3nccs3)c2C)cc1C | 9.3% | · | · | · | · | ·
Cc1ccc(-c2csc(/C(C#N)=C(\O)CCl)n2)cc1 | 10.0% | -72.8* | -13.0% | -20.8% | ? | ?
CCn1cc([C@@H]2C[C@H]3CN(Cc4cccc(Cl)c4)C(=O)[C@]34CCCN24)c(C)n1 | -1.6% | 3.0 | -4.1% | 14.4% | 1.5% | -12.3%
CCN(CC(=O)NC)S(=O)(=O)N1CCC(C)CC1 | 38.1% | · | · | · | · | ·
CC1=NOC2(C1)N(C)c1ccccc1C2(C)C (stereo not drawn) | -1.7% | -0.5 | -1.1% | 3.2% | -4.8% | -2.2%
SMILES | ALOX12 inh | IL1B secr inh | HT1080 IDH1KD tx | HT1080-NT tox | TDP1 cell CPT | DT40 TDP1 no CPT
CS(=O)(=O)c1ccc2nc(NC(=O)c3cccs3)sc2c1 | 0.0% | 62.4 | 23.1µM* | ? | 11.6µM* | ?
CCOC(=O)c1cc2c(ccn2-c2ccc(F)cc2)n1CC(=O)N1CCN(C(=O)c2ccco2)CC1 | 39.3%[57.4 µM] | 0.0 | -7.6% | -2.8% | ? | 11.6µM*
CC(Nc1nc(-c2ccc(F)cc2)cs1)c1nc2cc(Cl)c(N3CCCCC3)cc2n1CCCO (stereo not drawn) | -14.1% | -6.7 | ? | 2.4% | 7.31µM* | 5.8µM*
CCOP(=O)(c1ccccc1)c1nc(-c2ccccc2Cl)oc1N1CCCCC1 (stereo not drawn) | 7.8% | -67.4* | ? | ? | ? | ?
COCCN(C(=S)Nc1ccc(C)c(C)c1)C(C)c1ccco1 (stereo not drawn) | -13.1% | 7.6 | 7.3% | -0.4% | ? | ?
O=[S+]1([O-])NCC2(CCN(CC3CC3)CC2)Nc2ccccc21 | 45.6%[176 µM] | · | · | · | · | ·
COc1cccc(Cn2c(=O)c(C)nc3cnc(OCc4ccccc4)nc32)c1 | 0.0% | · | · | · | -23.1% | 18.4µM*
CCCC1=C(C(=O)OCC)C(c2c(F)cccc2Cl)NC(=O)N1C (stereo not drawn) | -5.0% | · | · | · | · | ·
COc1ccccc1/C=C/CN1CCC(Oc2cc(C(=O)NC3CC3)ccc2OC)CC1 | -3.8% | -8.4 | 1.8% | -0.9% | ? | 2.06µM*
CCC(=O)N1N=C(c2ccccc2)CC1c1ccc2nccnc2c1 (stereo not drawn) | -17.6% | · | · | · | · | ·
O=C1CC(c2cccc(Cl)c2)c2cc3c(cc2N1)CCC3 (stereo not drawn) | ? | 36.5 | ? | 7.08µM* | 4.61µM* | 2.91µM*
O=C(NCC(c1cccnc1)N1CCc2ccccc21)c1ccc(Cl)cc1 (stereo not drawn) | 1.0% | · | · | · | 10.3µM* | 11.6µM*
CNC(=O)c1ccc(Nc2nnc(-c3ccc(C)c(S(=O)(=O)NCC4CCCO4)c3)c3ccccc23)cc1 (stereo not drawn) | 1.6% | ? | -12.9% | -21.2% | 25.9µM* | 13µM*
Cc1cccc(C(=O)Nc2ccc(NC(=O)c3ccccc3)cc2)c1 | ? | -57.6* | 0.8% | 3.7% | ? | ?
O=C(Nc1ccc(F)cc1F)N1CCN(c2ccc(Cl)c(Cl)c2)CC1 | -24.6% | · | · | · | 6.51µM* | 4.61µM*
CCCCN(CCCC)CC(O)CN(c1cc([N+](=O)[O-])ccc1OC)S(=O)(=O)c1ccccc1 (stereo not drawn) | -7.7% | · | ? | ? | ? | 14.6µM*
O=C(CSc1ccc2ccccc2c1)N(C1CCCC1)C1CCS(=O)(=O)C1 (stereo not drawn) | 5.3% | · | · | · | · | ·
Cc1cc(C)c(C#N)c(SCC(=O)Nc2ccccc2C#N)n1 | 0.0% | · | · | · | · | ·
O=c1c2ccccc2[nH]c2ccc(F)cc12 | -7.4% | -22.1 | -2.8% | -4.0% | 20.6µM* | 9.2µM*
Cc1cccc(C(=O)OCC(=O)Nc2ccccc2N2CCCC2=O)c1O | 11.3% | · | · | · | · | ·
O=C1CC2(C(=O)Nc3c(Cl)cccc32)c2sc(C(=O)O)c(-c3ccccc3)c2N1 (stereo not drawn) | -30.0% | · | · | · | · | ·
O=C(Nc1cccc(C(=O)Nc2ccc(Br)cc2)c1)c1ccccc1 | 7.5% | -4.7 | -15.4% | -1.9% | ? | 11.6µM*

Source: PubChem (National Center for Advancing Translational Sciences (NCATS))
